Reference: the supplement of paper PMC6555819

Columns and labels:
Assay in all cases: PBM binding z-score (relative to random genomic background probes); higher = stronger binding; sequences stand for … in GC…GCGATTGACAGCGTAGAATGAAGG
[1] = tested on: RARb homodimer (NR concentration 270 nM)
Summary of the method: (§1)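 Custom Agilent 4×180K protein-binding microarrays carried double-stranded probes, each with a 34-nt variable region. These regions held direct-repeat seeds, single-nucleotide variants, half-site ablations and random human genomic background sequences. Ligand-free nuclear receptor dimers were incubated on the arrays for 1 h, antibodies against each partner (one per run) detected binding, and scanned fluorescence was regression-normalized. Binding z-scores take the random background probes as reference.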

[2] = tested on: RARg:RXRa (NR concentration 270 nM, RXRa partner concentration 90 nM)
Summary of the method: as §1

[3] = tested on: RARg homodimer (NR concentration 270 nM)
Summary of the method: as §1

[4] = tested on: RXRa DBDmut IVT, anti-RXR (DBD mutation: RXRa K156A/R161A, NR concentration 90 nM)
Summary of the method: as §1

[5] = tested on: RXRa homodimer (NR concentration 180 nM)
Summary of the method: as §1

[6] = tested on: THRa:RXRa (NR concentration 90 nM, RXRa partner concentration 90 nM)
Summary of the method: as §1

[7] = tested on: THRa homodimer (NR concentration 90 nM)
Summary of the method: as §1

[8] = tested on: VDR homodimer (NR concentration 270 nM)
Summary of the method: as §1

Sequence	PBM binding z-score [1]	PBM binding z-score [2]	PBM binding z-score [3]	PBM binding z-score [4]	PBM binding z-score [5]	PBM binding z-score [6]	PBM binding z-score [7]	PBM binding z-score [8]
TCATATAGGTAATACACGTGAAAGTCGGCATCTA	0.355	0.577	0.604	1.92	0.939	0.156	-0.0139	0.589
CCGACTGGGGCAAATGTTACCATACTCAGTACGA	0.264	0.382	0.67	0.518	0.184	-0.0523	-0.199	-0.144
GGAACGAGGGCAAGGTTGATAGCATCTGTCGACG	1.67	1.67	1.88	1.72	1.32	1.45	0.156	1.39
ATATCTAGGTTACATCCGGGTCATTCAGGCTATG	3.15	3.37	2.49	1.4	2.78	3.94	3.37	3.63
AGAATGAGGTTGAGATCAGGGAAACAGAATACAT	0.193	0.514	0.477	-0.1	0.612	1.35	-0.0652	0.0379
GCTATTAGTTGAAAGGGCAACCGGATGATTCTCG	2.11	1.41	1.33	0.824	1.22	0.688	-0.119	0.228
GCATATAGGTCATACAAGGTGAAAGTCCGATTGT	3.94	5.1	4.65	1.98	4.8	–	1.62	1.23
